{
  "source": "PubChem BioAssay AID1259415",
  "about": "(National Center for Advancing Translational Sciences (NCATS), 2018)",
  "note": "In all, about 410,000 compounds went through this assay and about 18,000 (4.4%) were called active. Inconclusive results (about 7%) are left out. Shown is part of a subset that was picked to be rich in actives. Unmarked numbers belong to inactive results. No stated cut-off is given here; in the data, active means activity change below about -60%; inconclusive means no clear call, values can overlap the other calls; inactive means above about -39%.",
  "data": [
    {"test": "qHTS Assay for inhibitors of the human cytomegalovirus (HCMV); further: on the % scale 0 is the no-effect control and ±100 the full control effect", "conditions": "HFF cells, HCMV-luciferase reporter, 72 h; at 57.5 µM; stronger effect = lower value", "outline": "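Inhibition of viral replication was scored as loss of reporter luminescence in HFFs infected with HCMV-luciferase (MOI 1 PFU/cell) for 72 h; compounds tested at 2 doses, normalized to buffer and Salinomycin controls.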", "values": [
      {"compound": "CCCCNC(=O)CSc1nc2cc3c(cc2c(=O)n1CCCCCC(=O)NCc1ccc2c(c1)OCO2)OCO3", "activity change, negative = inhibition": "25.2%"},
      {"compound": "O=C(/C(=C/c1cccc(Cl)c1)c1nc2ccccc2[nH]1)c1ccccc1", "activity change, negative = inhibition": "-99.6% (active)"},
      {"compound": "COc1ccc(CCNC(=O)c2cn(C)c3ccc(S(=O)(=O)N(C)C4CCCCC4)cc3c2=O)cc1OC", "activity change, negative = inhibition": "7.75%"},
      {"compound": "O=C(Nc1nnc([C@H]2C[C@H](O)[C@@H](CO)O2)s1)c1cccc(Cl)c1", "activity change, negative = inhibition": "40.2%"},
      {"compound": "CC(=O)c1ccc(NS(=O)(=O)c2ccc(-c3cc(C)no3)s2)cc1", "activity change, negative = inhibition": "0%"},
      {"compound": "COc1cc(Cl)c(C)cc1NC(=O)CCc1nc2cccnc2n1Cc1cccs1", "activity change, negative = inhibition": "11%"},
      {"compound": "COc1cccc(NC(=O)N2CCCC2C(=O)NC2CCCCC2)c1", "note": "(stereo not drawn)", "activity change, negative = inhibition": "-32.8%"},
      {"compound": "CCCc1ccc(-c2c(C)sc(NC(=O)c3ccnn3C)c2C#N)cc1", "activity change, negative = inhibition": "-97.3% (active)"},
      {"compound": "Cc1cc(-c2ccc(S(=O)(=O)N3CCN(c4cccc(C(F)(F)F)c4)CC3)s2)on1", "activity change, negative = inhibition": "-38.1%"},
      {"compound": "Cc1nn(C)c2c1c(C(F)(F)F)cc(=O)n2C(C)C(=O)NCc1ccc(Cl)cc1", "note": "(stereo not drawn)", "activity change, negative = inhibition": "7.11%"},
      {"compound": "CC(=O)c1ccc(NC(=O)c2nc3nc(C)cc(C(F)F)n3n2)cc1", "activity change, negative = inhibition": "19.3%"},
      {"compound": "Cc1ccc2oc(C(=O)Nc3ccc(S(=O)(=O)N4CCCCCC4)cc3)cc(=O)c2c1", "activity change, negative = inhibition": "5.06%"},
      {"compound": "NC1=NC(=O)C(Cc2cccc(Cl)c2Cl)S1", "note": "(stereo not drawn)", "activity change, negative = inhibition": "-8.43%"},
      {"compound": "Cc1cc([N+](=O)[O-])nn1CC(=O)Nc1ccc(Cc2ccncc2)cc1", "activity change, negative = inhibition": "-63.5% (active)"},
      {"compound": "O=C(NC1CC(=O)N(c2ccc(F)cc2)C1)c1ccc(S(=O)(=O)N2CCCC2)cc1", "note": "(stereo not drawn)", "activity change, negative = inhibition": "-23.1%"},
      {"compound": "COc1ccc(N2CCN(C(=O)CSCc3nc(-c4ccccc4Cl)oc3C)CC2)cc1", "activity change, negative = inhibition": "-81.2% (active)"},
      {"compound": "Cc1c(C(=O)N2CCCC2)oc2c1-c1nn(CC(=O)NCc3ccc(OC(C)C)cc3)cc1CC2", "activity change, negative = inhibition": "-68.3% (active)"},
      {"compound": "CCOC(=O)Nc1ccc2c(c1)N(C(=O)CCN1CCN(CCO)CC1)c1ccccc1CC2", "activity change, negative = inhibition": "-20.5%"},
      {"compound": "Oc1ccc(-c2nc3ccc(Cl)cn3c2Nc2ccc3c(c2)OCO3)cc1", "activity change, negative = inhibition": "12.9%"},
      {"compound": "COc1cccc(-n2c(=O)c3c(C)c(C(=O)N(C)C)sc3n(Cc3cccc(C)c3)c2=O)c1", "activity change, negative = inhibition": "-2.38%"},
      {"compound": "O=C(Nc1c(C(=O)N2CCCCC2)cnn1-c1ccccc1)c1ccco1", "activity change, negative = inhibition": "22.9%"},
      {"compound": "COc1cc(OC)cc(C2=Cc3ccccc3C(CC(=O)c3ccco3)N2c2ccc(-c3cnc(OC)nc3)cc2)c1", "note": "(stereo not drawn)", "activity change, negative = inhibition": "18.6%"},
      {"compound": "Cc1[nH]c2ccccc2c1C(=O)COC(=O)c1c(-c2ccccc2)noc1C", "activity change, negative = inhibition": "-67.3% (active)"}
    ]}
  ]
}
